Source: PubChem BioAssay
Only some compounds are listed: those with a hit (about 6.3% of all), similar ones and a draw of the others.
MPTP block – blocks calcium-induced mitochondrial swelling; 360,000 compounds, 1.4% hits; isolated mouse mitochondria, Ca2+ swelling absorbance, 30 min; AID 602449; inhibition, % at 10 µM;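 active = inhibition of 50% or more, scaled per plate between neutral and stimulator controls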;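 note: 0% = DMSO wells given calcium and 100% = 1 mM EGTA wells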
TIM10 inh – inhibits growth of TIM10 yeast strain | S. cerevisiae TIM10 strain growth, BacTiter-Glo luminescence, 24 h | inhibition, % at 10 µM | 330,000 compounds, 1.4% hits | AID 463195;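 active = inhibition of 40% or more at the single tested concentration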;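 note: wild-type TIM10 isogenic control strain grown at permissive 25 °C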
tim10-1 inh – inhibits growth of tim10-1 mutant yeast; S. cerevisiae tim10-1 ts strain growth, BacTiter-Glo, 24 h; inhibition, % at 20 µM; 330,000 compounds, 2.2% hits; AID 463190;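 active = inhibition of at least 40%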;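 note: mutant grown at 25 °C; 0% = DMSO wells with yeast and 100% = wells holding no yeast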
Mdm2 MdmX PPI – disrupts the human Mdm2-MdmX interaction. O15151+Q00987. SaOS-2 split-luciferase Mdm2/MdmX complementation, luminescence. inhibition, % at 8 µM. 330,000 compounds, 3% hits. AID 485346;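 active = inhibition of at least 50% at 8 µM in the primary screen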
Target sequence (O15151 whole entry, looked up): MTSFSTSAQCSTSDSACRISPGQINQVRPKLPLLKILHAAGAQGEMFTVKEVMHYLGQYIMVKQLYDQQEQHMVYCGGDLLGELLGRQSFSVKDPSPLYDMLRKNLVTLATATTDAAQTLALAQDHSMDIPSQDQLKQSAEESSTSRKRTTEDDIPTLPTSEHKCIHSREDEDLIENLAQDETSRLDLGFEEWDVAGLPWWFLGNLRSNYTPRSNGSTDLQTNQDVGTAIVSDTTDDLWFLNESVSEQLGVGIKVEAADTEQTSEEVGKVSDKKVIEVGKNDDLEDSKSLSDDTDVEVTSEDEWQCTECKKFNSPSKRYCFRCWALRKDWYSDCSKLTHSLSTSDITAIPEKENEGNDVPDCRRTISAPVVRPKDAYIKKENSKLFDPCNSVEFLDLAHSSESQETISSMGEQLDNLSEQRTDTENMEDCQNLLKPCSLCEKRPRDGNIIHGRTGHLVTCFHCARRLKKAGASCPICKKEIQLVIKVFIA
Target sequence (Q00987 whole entry, looked up): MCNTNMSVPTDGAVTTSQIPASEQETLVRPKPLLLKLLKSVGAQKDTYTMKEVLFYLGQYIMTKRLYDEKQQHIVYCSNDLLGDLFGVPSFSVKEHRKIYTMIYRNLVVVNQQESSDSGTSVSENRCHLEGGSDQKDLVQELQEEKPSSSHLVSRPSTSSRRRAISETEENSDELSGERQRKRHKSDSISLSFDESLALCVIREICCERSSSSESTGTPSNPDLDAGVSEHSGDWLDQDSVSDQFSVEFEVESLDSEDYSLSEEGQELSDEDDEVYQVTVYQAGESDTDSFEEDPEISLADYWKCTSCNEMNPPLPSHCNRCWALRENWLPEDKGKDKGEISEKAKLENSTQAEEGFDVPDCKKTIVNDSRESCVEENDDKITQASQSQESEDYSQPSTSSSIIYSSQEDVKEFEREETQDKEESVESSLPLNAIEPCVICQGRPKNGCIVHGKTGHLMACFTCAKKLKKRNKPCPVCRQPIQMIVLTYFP
tim23-1 inh – tim23-1 yeast growth inhibition | S. cerevisiae tim23-1 growth, BacTiter-Glo luminescence, 24 h | inhibition, % at 20 µM | 330,000 compounds, 1.3% hits | AID 463212;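 active = growth inhibition of the mutant yeast at or above 50%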;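 note: temperature-sensitive mutant grown at 25 °C; plate controls were DMSO-treated mutant yeast for no effect and medium wells lacking yeast for full effect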
Mdm2-MdmX conf – human Mdm2/MdmX binding inhibition, confirmed; 10,000 compounds, 55% hits; inhibition, % at 8 µM; luminescent assay; shares compounds with Mdm2 MdmX PPI; in the data active = inhibition above about 40%
Full FLuc ctr – inhibits full-length luciferase, flagging false Mdm2/MdmX hits; AID 504607; SaOS-2 full-length luciferase counterscreen, luminescence; shares compounds with Mdm2 MdmX PPI; 6,200 compounds, 77% hits; inhibition, % at 8 µM;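 active = mean inhibition at 8 µM reaching about 37%, which flags the compound as non-specific, limit read from the data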;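 note: p53-null SaOS-2 cells with luciferase driven by a doxycycline-inducible promoter; compound on cells about two nights before reading with doxycycline added after day one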
Numbers without * were called inactive; / = no result shown.

SMILES	MPTP block	TIM10 inh	tim10-1 inh	Mdm2 MdmX PPI	tim23-1 inh	Mdm2-MdmX conf	Full FLuc ctr
CN1Cc2sc(NC(=S)NC(=O)c3ccccc3)c(C#N)c2CC1(C)C	/	-9	-16	58*	17	62*	61*
C=CCC(NC(=O)N(C)C)(C(C)=O)C(=O)OC (centres undefined)	2	/	/	/	/	/	/
COC(=O)c1sccc1-n1cc2c(c1-c1ccccc1)c(=O)n(C)c(=O)n2C	-2	/	/	/	/	/	/
C/C(=N\NC(=O)c1cc(C)nc2ccccc12)c1ccccn1	0	8	32	76*	36	67*	36*
O=S1(=O)C=C(Sc2nc3cc(Cl)ccc3o2)c2ccccc21	2	19	39	97*	26	96*	51*
CC1=CC(C)(C)N(C(=O)CN2C(=O)CCC2=O)c2ccccc21	-3	3	11	20	5	/	/
CC(=O)Nc1ccc(C(=O)N2CCCC(c3cc(C(=O)Nc4ccccc4Cl)no3)C2)cc1 (centres undefined)	0	/	/	/	/	/	/
CC1(C)Cc2c(c(-c3ccco3)nc3sc4c(NCCN5CCOCC5)ncnc4c23)CO1	1	14	37	51*	30	8	/
OCCNCC(O)Cn1c2ccccc2c2ccccc21 (centres undefined)	-2	-1	2	17	14	/	/
O=C(CNc1ccccc1)N/N=C/c1c(O)ccc2ccccc12	6	33	28	84*	27	79*	27
O=C(Nc1cc(S(=O)(=O)Nc2ccc(Cl)cc2)ccc1N1CCCCC1)c1ccc(F)cc1	39	17	11	72*	6	35	/
Cc1cc(N2CCCC2)nc2ccc(NC(=S)NCCCN3CCC(C)CC3)cc12	0	-33	-10	100*	-57	39	49*
CC(NC(=O)c1cc(COc2ccccc2)on1)c1nccs1 (centres undefined)	-3	-1	17	-176	8	/	/
CCOC(=O)/C=c1/s/c(=C/c2ccc3cc(OC)ccc3c2)c(=O)n1CC(=O)NCC1CCCO1 (centres undefined)	0	/	/	/	/	/	/
C=CC(=O)Nc1ccc(Nc2nc(NC3CCC(N(C)C)CC3)nc3c2ncn3C(C)C)cc1 (centres undefined)	-1	5	-10	96*	-3	100*	52*
C[C@H](CO)N1C[C@H](C)[C@H](CN(C)C(=O)c2ccccc2)OCc2cnnn2CCCC1=O	-1	/	/	/	/	/	/
COc1ccc(C(C(=O)Nc2ccc(F)cc2)N2CCN(c3cccc(C(F)(F)F)n3)CC2)cc1 (centres undefined)	2	/	/	/	/	/	/
CCOC(=O)C1=C(C)NC(SC)=C(C#N)C1CC(C)C (centres undefined)	15	11	19	55*	24	62*	66*
Cc1ccc(-c2csc3ncnc(N4CCN(S(=O)(=O)c5cccs5)CC4)c23)cc1	1	-34	-11	51*	21	18	/
C=CC[C@H](CC(=O)N(CCO)Cc1ccccc1)C(=O)N[C@@H](COC(=O)[C@@H](CC=C)Cc1ccc(F)cc1)Cc1c[nH]c2ccccc12	0	7	-2	91*	4	20	/
CC(=O)Nc1ccc(NC(=O)CSc2nnc(N)n2-c2ccccc2)cc1	1	/	/	/	/	/	/
COc1ccc2c(c1)c(=O)oc1cc(OCC(=O)NC3CC3)ccc12	0	-5	-4	53*	4	-18	/
COc1ccc(-c2cc(C(=O)N3CCN(c4ccccc4O)CC3)c3ccccc3n2)cc1OC	1	14	28	65*	49	35	/
Cn1cc(-c2csc(C(O)c3ccccc3)n2)cn1 (centres undefined)	-1	/	/	/	/	/	/
CCCCn1c(=N)n(CC(=O)c2ccc([N+](=O)[O-])cc2)c2ccccc21	/	10	20	55*	7	16	/
SMILES	MPTP block	TIM10 inh	tim10-1 inh	Mdm2 MdmX PPI	tim23-1 inh	Mdm2-MdmX conf	Full FLuc ctr
CCCCN(C)CC(O)Cn1cc(/C=C/C(=O)c2ccc(OCC)cc2)c2ccccc21 (centres undefined)	/	6	-5	69*	46	19	/
Cc1ccc(NC(=O)CCn2c(=S)oc3ccccc32)cc1	0	-1	14	14	0	/	/
COc1ccc(-c2cc(=O)c3ccccc3o2)cc1	0	19	28	-92	23	/	/
CN(Cc1ccc(Cl)c(Cl)c1)C(c1cc2ccccc2o1)c1nnnn1C(C)(C)C (centres undefined)	4	/	/	/	/	/	/
C[C@@H]1CN([C@@H](C)CO)C(=O)CCCn2nncc2CO[C@@H]1CN(C)S(=O)(=O)c1ccc(C#N)cc1	1	/	/	/	/	/	/
CCn1c(SC/C=C/c2ccccc2)nnc1-c1cccs1	4	27	7	18	45	/	/
O=C(Nc1ccc(Cl)cc1)Nc1nc(-c2sccc2Br)cs1	41	2	-9	88*	5	77*	39*
O=C(O)c1ccccc1OC(=O)C12CC3CC(CC(C3)C1)C2	-1	13	26	16	14	/	/
Cc1cc(SCc2ccc(Cl)cc2Cl)nc(=O)[nH]1	0	8	8	53*	10	30	/
CCN1C(=O)c2cccc3c(Cl)ccc1c23	0	-7	7	50*	27	-5	/
COc1ccc(C(=O)Nc2cccc(/C(C)=N/NC(=O)c3ccc([N+](=O)[O-])c(C)c3)c2)cc1OC	-1	9	14	56*	-3	-25	/
O=S1(=O)CC(N2CCN(CC3CC3)CC2)CN1Cc1ccccc1 (centres undefined)	1	/	/	/	/	/	/
COc1ccc(CN2C(=NC(=O)c3ccccc3)SC3CS(=O)(=O)CC32)cc1 (centres undefined)	0	-7	3	50*	-7	5	/
Nc1c(N)c2ccccc2oc1=O	0	1	-6	-7	1	/	/
N/C(=N\OC(=O)C12CC3CC(CC(C3)C1)C2)c1cccnc1	1	34	35	71*	38	2	/
COCCNc1nc2cc(-c3cccc(Cl)c3)sc2c(=O)n1C	-1	/	/	/	/	/	/
O=C(NC1(Cc2ccccc2)CCN(Cc2ccc(-c3ccccc3)cc2)C1=O)c1ccccc1 (centres undefined)	0	6	17	63*	38	41*	77*
Cc1nnc(NC(=O)CCN2C(=O)C3CC=CCC3C2=O)s1 (centres undefined)	-1	/	/	/	/	/	/
Cc1ccc(C(=O)OCC(=O)NCc2ccccc2)s1	1	/	/	/	/	/	/
O=C(Nc1ccc2c(c1)OCO2)c1cc(C2CCCCN2C(=O)c2ccc(Cl)cc2)on1 (centres undefined)	0	/	/	/	/	/	/
COc1cccc(OCc2ccc(Cn3nc(NC(=O)NCCc4ccc(OC)c(OC)c4)c4ccccc43)cc2)c1	1	/	/	/	/	/	/
CN1C[C@@H](CO)O[C@@H](n2cnc3c(N4CCOCC4)ncnc32)C1	0	/	/	/	/	/	/
Cc1ccc(C(=O)NC(=S)NNC(=O)c2cccc([N+](=O)[O-])c2)cc1	6	14	-5	16	23	/	/
